The target of test [1] is Transcription factor E2F1 (Homo sapiens) (UniProt Q01094). As to the kind of experiment: ATG_E2F_CIS: Attagene CIS-FACTORIAL HepG2 Assay for human E2F Transcription Factor 1 (AID 2282935). The following applies: HepG2 Attagene cis-reporter, E2F reporter RNA transcripts; actives raise or lower the signal. Summed up:
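Measures reporter transcript levels via RT-PCR with capillary electrophoresis detection in HepG2 cells harboring cis-regulated reporter units; 24 h post-dose; bidirectional curve fitting with DMSO as baseline.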

Test [2] in a line: ATG_E_Box_CIS: Attagene CIS-FACTORIAL HepG2 Assay for human Enhancer Box (E-box) (AID 2282936). Conditions: HepG2 E-box cis-reporter transcription, actives raise or lower the signal. Summed up:
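First, HepG2 cells receive multiple cis-regulated reporter constructs by transient transfection. Next, chemicals are applied for 24 h. Finally, reporter mRNA is quantified via RT-PCR and capillary electrophoresis, with DMSO as baseline.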

Test [3] is described as follows: ATG_M_61_CIS: Attagene CIS-FACTORIAL HepG2 Assay for M61 Transcription Factor (Internal Marker) (AID 2282937). The following applies: HepG2 Attagene CIS-FACTORIAL M61 internal marker reporter; actives raise or lower the signal. Summed up: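 Using transiently transfected HepG2 liver cells, reporter transcript levels were assessed 24 h post-dosing by RT-PCR and capillary electrophoresis. Changes in either direction were fitted relative to DMSO controls.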

Test [4] is described as follows: ATG_EGR_CIS: Attagene CIS-FACTORIAL HepG2 Assay for human Early Growth Response 1 (EGR1) (AID 2282938). The following applies: HepG2 Attagene CIS-FACTORIAL EGR reporter mRNA; actives raise or lower the signal. Summed up: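 Fluorescent capillary-electrophoresis signal of reporter cDNA fragments serves as read-out. HepG2 cells bear transiently transfected cis-promoter reporter units and are exposed 24 h; gain- or loss-of-signal is fitted against DMSO.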

Test [5] can be described thus: ATG_M_19_CIS: Attagene CIS-FACTORIAL HepG2 Assay for M19 Transcription Factor (Internal Marker) (AID 2282939). The following applies: HepG2 Attagene CIS-FACTORIAL M19 internal marker reporter; actives raise or lower the signal. Put shortly:
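Readout: fluorescent reporter-transcript fragments by capillary electrophoresis after RT-PCR. Human HepG2 liver cells carried transfected MRTU constructs reporting endogenous transcription-factor activity; exposure 24 h. Gain or loss of signal fitted relative to DMSO.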

Test [6] can be described thus: ATG_ERE_CIS: Attagene CIS-FACTORIAL HepG2 Assay for Estrogen Response Element (ERE) (AID 2282940). The following applies: HepG2 ERE cis-reporter, Attagene RNA transcript; actives raise or lower the signal. Put shortly:
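Readout: reporter mRNA induction by RT-PCR, FAM-labelled primer extension, HpaI digestion and capillary electrophoresis, 24 h after dosing transfected HepG2 cells. Endogenous transcription factors act on cis-element-regulated reporters. Gain or loss fitted against DMSO.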

The nature of test [7]: ATG_Ets_CIS: Attagene CIS-FACTORIAL HepG2 Assay for human Erythroblast Transformation Specific (ETS) (AID 2282941). Conditions: HepG2 ETS cis-reporter transcription, actives raise or lower the signal. Put shortly:
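After transient cis-reporter transfection, HepG2 cells receive test chemical for 24 h. Reporter mRNA levels, measured by RT-PCR and capillary electrophoresis fluorescence, are analysed bidirectionally relative to the DMSO baseline.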

Test [8] has as its target Hepatocyte nuclear factor 3-beta (Homo sapiens) (UniProt Q9Y261). As to the kind of experiment: ATG_FoxA2_CIS: Attagene CIS-FACTORIAL HepG2 Assay for human Forkhead box A2 (FOXA2) (AID 2282942). The following applies: HepG2 cis-reporter transcription factor activity, 24 h; actives raise or lower the signal. Summed up: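 Fluorescence signal of reporter cDNA fragments, separated by capillary electrophoresis, reflects endogenous transcription factor activity in transfected HepG2 after 24 h. Both increases and decreases fitted against DMSO.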

Test [9] in a line: ATG_FoxO_CIS: Attagene CIS-FACTORIAL HepG2 Assay for human Forkhead box O (FoxO) (AID 2282943). The following applies: HepG2 Attagene cis-reporter, FoxO element, mRNA; actives raise or lower the signal. Summed up:
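HepG2 cells transiently transfected with cis-element-driven reporter units report endogenous FoxO activity. After 24 h chemical exposure, reporter mRNA quantified by RT-PCR, fluorescent labeling, HpaI digestion and capillary electrophoresis; bidirectional fit versus DMSO.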

The nature of test [10]: ATG_GATA_CIS: Attagene CIS-FACTORIAL HepG2 Assay for human GATA Binding Protein (AID 2282944). The following applies: HepG2 GATA cis-element reporter, Attagene multiplex mRNA; actives raise or lower the signal. Put shortly:
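Read-out: fluorescent reporter mRNA fragments resolved by capillary electrophoresis after RT-PCR. Human liver HepG2 cells carried transiently transfected cis-regulated reporter constructs; chemicals incubated 24 h; gain or loss of signal fitted relative to DMSO.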

The nature of test [11]: ATG_GLI_CIS: Attagene CIS-FACTORIAL HepG2 Assay for human Zinc Finger Protein GLI1 (AID 2282945). The following applies: HepG2, Attagene cis-factorial reporter mRNA, GLI element; actives raise or lower the signal. Put shortly:
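Transiently transfected HepG2 cells report endogenous transcription factor activity via cis-element-driven reporter units. After 24 h compound exposure, reporter mRNA was measured by RT-PCR with capillary electrophoresis; bidirectional fitting against DMSO baseline.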

The nature of test [12]: ATG_ISRE_CIS: Attagene CIS-FACTORIAL HepG2 Assay for human Interferon Regulatory Factor 1 (IRF1) binding to an Interferon-Stimulated Response Element (ISRE) (AID 2282948). The following applies: HepG2 ISRE cis-reporter (Attagene), mRNA transcription readout; actives raise or lower the signal. Put shortly:
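Quantitation relies on labelled RT-PCR fragments separated by capillary electrophoresis. Human HepG2 cells bearing cis-promoter reporter constructs were treated 24 h; DMSO served as baseline for bidirectional fitting.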

Test [13] can be described thus: ATG_M_32_CIS: Attagene CIS-FACTORIAL HepG2 Assay for M32 Transcription Factor (Internal Marker) (AID 2282949).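 Also: background control marker of the multiplexed CIS panel rather than a real target.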 The following applies: HepG2 Attagene cis-factorial M32 reporter, mRNA; actives raise or lower the signal. Summed up:
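Internal background marker read-out: RT-PCR/capillary electrophoresis fluorescence of reporter transcripts from transiently transfected HepG2 cells after 24 h chemical exposure. Activity fitted bidirectionally relative to DMSO negative control.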

Test [14] in a line: ATG_M_06_CIS: Attagene CIS-FACTORIAL HepG2 Assay for M06 Transcription Factor (Internal Marker) (AID 2282950). The following applies: HepG2 Attagene CIS-FACTORIAL M06 internal marker reporter; actives raise or lower the signal. Put shortly: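 Terse: HepG2, transient MRTU transfection (FuGene 6), 24 h dosing; total RNA, oligo(dT) RT, PCR, FAM label, HpaI cut, capillary electrophoresis; bidirectional fit vs DMSO baseline; background-control endpoint.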

Test [15] concerns the target Hypoxia-inducible factor 1-alpha (Homo sapiens) (UniProt Q16665). As to the kind of experiment: ATG_HIF1a_CIS: Attagene CIS-FACTORIAL HepG2 Assay for human Hypoxia Inducible Factor 1 (HIF1A) (AID 2282951). The following applies: HepG2 Attagene cis-factorial HIF1a reporter transcription; actives raise or lower the signal. Summed up: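 Endogenous-TF cis reporter readout, human HepG2 cells, 24 h incubation; mRNA detected via RT-PCR and capillary electrophoresis fluorescence; DMSO-normalised bidirectional fitting.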

In test [16] the target is Hepatocyte nuclear factor 6 (Homo sapiens) (UniProt Q9UBC0). Description: ATG_HNF6_CIS: Attagene CIS-FACTORIAL HepG2 Assay for human Hepatocyte Nuclear Factor 6 (HNF6) (AID 2282952). The following applies: HepG2 Attagene cis-factorial HNF6 reporter transcription; actives raise or lower the signal. Summed up: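 Transiently transfected HepG2 cells expressing cis-regulated reporter transcription units were exposed to chemical for 24 h in a 24-well format. Reporter transcript abundance was determined by fluorescence capillary electrophoresis.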

For test [17], the target named is Heat shock factor protein 1 (Homo sapiens) (UniProt Q00613). Description: ATG_HSE_CIS: Attagene CIS-FACTORIAL HepG2 Assay for human Heat Shock Transcription Factor 1 (HSE) (AID 2282953). The following applies: HepG2 HSE cis-reporter, Attagene RNA transcription; actives raise or lower the signal. Summed up:
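Read-out: fluorescence of reporter-specific RT-PCR fragments separated by capillary electrophoresis. HepG2 carrying transfected cis-element reporter units; 24 h dosing; activity fitted in both directions relative to DMSO baseline.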

The nature of test [18]: ATG_MRE_CIS: Attagene CIS-FACTORIAL HepG2 Assay for human Metal Responsive Element (MRE) (AID 2282954). The following applies: HepG2 MRE cis-reporter transcription, Attagene multiplex; actives raise or lower the signal. Summed up:
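Fluorescent reporter fragments separated by capillary electrophoresis give mRNA induction for the MRE unit after 24 h treatment of transfected HepG2 cells. Endogenous transcription-factor activity is read; DMSO serves as negative control and baseline.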

The target of test [19] is Bile acid receptor (Homo sapiens) (UniProt Q96RI1). As to the kind of experiment: ATG_IR1_CIS: Attagene CIS-FACTORIAL HepG2 Assay for human Nuclear Receptor Subfamily 1 Group H Member 4 (NR1H4), IR1 submotif (AID 2282946). Conditions: IR1 reporter transcription, actives raise or lower the signal. Summed up:
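HepG2 cells transiently transfected with multiple cis-promoter-driven reporter units to measure endogenous transcription factor activity; 24 h exposure. Reporter mRNA read by RT-PCR, FAM labelling, HpaI digestion and capillary electrophoresis. Bidirectional fit versus DMSO.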

Test [20] is described as follows: ATG_GRE_CIS: Attagene CIS-FACTORIAL HepG2 Assay for human Glucocorticoid Response Elements (GRE) (AID 2282947). The following applies: HepG2 GRE cis-reporter, Attagene multiplex mRNA; actives raise or lower the signal. Summed up:
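Endogenous transcription factor activity is read through cis-element reporter constructs transiently transfected into HepG2 cells. After 24 h treatment, labelled RT-PCR products are resolved by capillary electrophoresis; DMSO sets baseline for bidirectional curve fitting.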

Some structures have more than one record in an assay (separate samples or runs), and their calls can disagree. Active and inactive are the calls of the source. The calls were made as follows: active = hit-call score of the fitted dose curve at least 0.9, where 1 is the maximum; inactive = score below 0.9.

One may read the AC50 as the concentration giving half of the maximal activity seen.

Sequence of Hepatocyte nuclear factor 3-beta (Homo sapiens) (Q9Y261 whole entry, looked up, the tested form may be a part): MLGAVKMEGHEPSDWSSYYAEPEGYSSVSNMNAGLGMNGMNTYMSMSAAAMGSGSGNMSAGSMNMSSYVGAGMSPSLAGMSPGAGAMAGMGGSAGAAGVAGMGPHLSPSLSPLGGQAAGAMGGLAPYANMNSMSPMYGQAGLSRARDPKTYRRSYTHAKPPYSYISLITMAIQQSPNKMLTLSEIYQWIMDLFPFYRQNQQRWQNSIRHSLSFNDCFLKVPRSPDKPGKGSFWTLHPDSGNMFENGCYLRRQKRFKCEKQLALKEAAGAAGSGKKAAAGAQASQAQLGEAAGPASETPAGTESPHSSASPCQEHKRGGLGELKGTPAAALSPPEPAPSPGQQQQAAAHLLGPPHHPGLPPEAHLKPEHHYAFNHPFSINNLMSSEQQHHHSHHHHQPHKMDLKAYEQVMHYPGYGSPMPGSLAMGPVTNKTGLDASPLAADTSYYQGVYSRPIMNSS
Sequence of Bile acid receptor (Homo sapiens) (Q96RI1 whole entry, looked up): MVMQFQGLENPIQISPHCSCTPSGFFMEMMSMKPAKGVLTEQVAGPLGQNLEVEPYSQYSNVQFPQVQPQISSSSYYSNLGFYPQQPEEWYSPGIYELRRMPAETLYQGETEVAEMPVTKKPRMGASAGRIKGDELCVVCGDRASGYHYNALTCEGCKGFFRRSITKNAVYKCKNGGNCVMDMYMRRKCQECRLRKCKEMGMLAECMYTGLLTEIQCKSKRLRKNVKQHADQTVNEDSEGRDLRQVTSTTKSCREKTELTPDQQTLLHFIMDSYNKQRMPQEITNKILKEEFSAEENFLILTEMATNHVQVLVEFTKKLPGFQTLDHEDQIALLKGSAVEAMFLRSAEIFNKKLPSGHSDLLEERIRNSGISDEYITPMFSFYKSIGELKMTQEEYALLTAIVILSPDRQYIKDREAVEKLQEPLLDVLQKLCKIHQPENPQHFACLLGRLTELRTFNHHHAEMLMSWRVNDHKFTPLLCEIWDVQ
Sequence of Hypoxia-inducible factor 1-alpha (Homo sapiens) (Q16665 whole entry, looked up): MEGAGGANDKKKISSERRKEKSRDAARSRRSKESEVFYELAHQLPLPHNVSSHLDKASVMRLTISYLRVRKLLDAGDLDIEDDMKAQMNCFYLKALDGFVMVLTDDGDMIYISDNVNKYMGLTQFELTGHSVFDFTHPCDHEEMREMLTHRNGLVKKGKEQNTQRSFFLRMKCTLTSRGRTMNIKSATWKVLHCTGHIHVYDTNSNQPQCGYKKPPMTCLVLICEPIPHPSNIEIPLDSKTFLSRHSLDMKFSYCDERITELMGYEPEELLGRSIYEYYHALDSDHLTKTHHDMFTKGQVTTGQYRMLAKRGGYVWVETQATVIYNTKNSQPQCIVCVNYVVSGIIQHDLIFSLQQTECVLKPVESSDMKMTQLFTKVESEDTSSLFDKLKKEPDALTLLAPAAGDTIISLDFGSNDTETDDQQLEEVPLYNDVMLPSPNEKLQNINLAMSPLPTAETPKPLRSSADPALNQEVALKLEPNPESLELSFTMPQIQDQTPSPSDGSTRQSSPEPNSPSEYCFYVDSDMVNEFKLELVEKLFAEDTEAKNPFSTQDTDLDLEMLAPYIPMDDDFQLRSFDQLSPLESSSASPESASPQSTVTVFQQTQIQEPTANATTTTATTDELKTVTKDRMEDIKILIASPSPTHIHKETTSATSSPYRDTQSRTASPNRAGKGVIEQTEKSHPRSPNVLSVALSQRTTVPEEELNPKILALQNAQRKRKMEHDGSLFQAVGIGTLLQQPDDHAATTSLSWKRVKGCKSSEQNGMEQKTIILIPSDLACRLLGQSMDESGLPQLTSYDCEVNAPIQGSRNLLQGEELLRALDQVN
Sequence of Transcription factor E2F1 (Homo sapiens) (Q01094 whole entry, looked up): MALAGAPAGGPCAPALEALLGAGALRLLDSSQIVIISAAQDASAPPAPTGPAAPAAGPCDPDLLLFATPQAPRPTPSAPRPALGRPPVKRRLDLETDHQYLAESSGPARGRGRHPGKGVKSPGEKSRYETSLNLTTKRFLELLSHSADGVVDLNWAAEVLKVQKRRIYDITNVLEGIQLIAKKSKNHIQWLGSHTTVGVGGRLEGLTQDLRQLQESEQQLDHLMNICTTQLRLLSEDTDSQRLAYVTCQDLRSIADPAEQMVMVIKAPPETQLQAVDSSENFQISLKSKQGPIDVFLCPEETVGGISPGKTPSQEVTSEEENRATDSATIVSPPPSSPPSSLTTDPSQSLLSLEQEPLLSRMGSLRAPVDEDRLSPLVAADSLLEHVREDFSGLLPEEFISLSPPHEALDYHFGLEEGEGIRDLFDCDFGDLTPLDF
Sequence of Hepatocyte nuclear factor 6 (Homo sapiens) (Q9UBC0 whole entry, looked up): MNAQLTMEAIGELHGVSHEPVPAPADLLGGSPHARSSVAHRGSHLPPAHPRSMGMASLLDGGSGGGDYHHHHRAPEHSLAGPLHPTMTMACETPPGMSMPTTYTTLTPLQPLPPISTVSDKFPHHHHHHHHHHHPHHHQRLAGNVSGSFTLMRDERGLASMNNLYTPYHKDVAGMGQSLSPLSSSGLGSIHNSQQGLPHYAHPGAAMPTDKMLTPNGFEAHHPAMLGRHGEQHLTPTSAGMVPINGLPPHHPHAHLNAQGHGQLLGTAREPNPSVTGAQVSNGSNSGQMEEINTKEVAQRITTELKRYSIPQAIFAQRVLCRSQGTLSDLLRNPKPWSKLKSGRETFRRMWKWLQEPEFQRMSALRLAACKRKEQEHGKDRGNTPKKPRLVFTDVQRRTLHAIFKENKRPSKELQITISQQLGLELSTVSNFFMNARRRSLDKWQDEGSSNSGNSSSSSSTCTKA
Sequence of Heat shock factor protein 1 (Homo sapiens) (Q00613 whole entry, looked up, the tested form may be a part): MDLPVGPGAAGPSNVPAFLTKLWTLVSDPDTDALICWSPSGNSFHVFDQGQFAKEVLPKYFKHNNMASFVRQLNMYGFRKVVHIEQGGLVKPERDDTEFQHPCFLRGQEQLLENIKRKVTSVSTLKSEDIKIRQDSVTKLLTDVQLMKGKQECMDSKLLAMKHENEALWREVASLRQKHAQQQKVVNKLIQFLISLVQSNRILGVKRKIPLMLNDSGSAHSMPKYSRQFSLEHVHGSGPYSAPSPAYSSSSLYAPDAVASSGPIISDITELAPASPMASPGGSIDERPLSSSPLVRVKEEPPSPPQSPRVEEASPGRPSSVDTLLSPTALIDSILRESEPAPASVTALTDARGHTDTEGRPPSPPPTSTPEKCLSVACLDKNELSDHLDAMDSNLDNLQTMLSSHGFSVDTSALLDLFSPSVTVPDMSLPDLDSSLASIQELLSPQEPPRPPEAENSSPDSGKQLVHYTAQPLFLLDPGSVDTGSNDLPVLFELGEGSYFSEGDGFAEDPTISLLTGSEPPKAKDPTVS

Take `OC1CCCCC1`: the compound was called inactive in test [1], in test [2], in test [3], in test [4], in test [5] and in test [6]. Further, the call in test [7], in test [8], in [9], in test [10], in test [11] and in test [12] was inactive. The compound was classed as inactive in test [13], in test [14], in [15], in test [16], in test [17] and in [18]. In [6], the AC50 was 100 µM (active).
In the case of `Nc1cccc2c(N)cccc12`, the compound was called inactive in [1], in test [2], in test [3], in test [4], in [5] and in test [6]. In addition, the result in test [7], in test [8], in test [9], in test [10], in test [11] and in test [19] was inactive. Besides, the outcome in test [20], in test [12], in test [13], in test [14], in test [15] and in [17] was inactive. For the same compound, the result in [18] was inactive.
As for `CC[C@H](C)[C@@H](C(=O)O)n1sc2ccccc2c1=O`, the result in test [1], in [2], in [3], in test [4], in [5] and in test [6] was inactive. The outcome in [7], in test [8], in test [9], in test [10], in test [11] and in test [19] was inactive. Also, the call in [20], in test [12], in [13], in test [14], in test [15] and in test [16] was inactive. Moreover, the result in test [17] and in test [18] was inactive.
Regarding `CN(C)C=O`, the outcome in test [1], in test [2], in [3], in test [4], in test [5] and in test [6] was inactive. For the same compound, the outcome in [7], in test [8], in test [9], in test [10], in test [11] and in test [19] was inactive. In addition, the outcome in test [12], in test [13], in test [14], in test [15], in test [16] and in [17] was inactive. In test [18], the compound was classed as inactive.
With `c1ccc2c(c1)Cc1ccccc1-2`, the outcome in test [1], in test [2], in test [3], in test [4], in test [5] and in test [7] was inactive. Further, the result in test [8], in test [9], in test [10], in [11], in test [19] and in [20] was inactive. The compound was classed as inactive in [12], in [13], in [14], in [15], in test [16] and in [17]. The compound was called inactive in test [18]. Also, in test [6], the AC50 was 100 µM (active).
Take `CCCCC(CC)COC(=O)CCCCC(=O)OCc1ccccc1` (stereo unspecified): the compound was classed as inactive in [1], in test [2], in [3], in [4], in [5] and in test [6]. Moreover, the result in test [7], in [8], in test [9], in test [11], in [19] and in test [20] was inactive. The compound was called inactive in [12], in test [13], in test [14], in test [15], in test [16] and in [17]. Further, the compound was called inactive in [18].
